Assay results from PubChem BioAssay AID602393 (Broad Institute, 2012).
Hit rate of the full screen: of about 350,000 compounds, about 7,000 (2%) were called active. Shown is part of a subset that was picked to be rich in actives. Values without a mark were called inactive. No stated cut-off is given here; in the data, active means activation above about 40%; inconclusive means no clear call, values can overlap the other calls; inactive means below that.

Assay: Bmi1 luciferase reporter increase in mESCs, primary screen, esBAF inhibitor project, mouse ES cells, Bmi1 luciferase knock-in, single point (AID 602393);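 further: 0% = median of the plate's neutral control wells and 100% = double that signal; a rise in the Bmi1 reporter signal indicates esBAF inhibition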
Conditions: 24 h, at 12.5 µM, hits give high values, 100% = twice the neutral-well signal

| Compound | reporter increase |
| --- | --- |
| COCC#Cc1cnc2c(c1)C(=O)N([C@H](C)CO)C[C@H](C)[C@H](CN(C)Cc1ccc(-c3ccccc3)cc1)O2 | -4.32% |
| CN(C)c1ccc(/C=C2\NC(=S)N(Cc3ccccc3)C2=O)cc1 | 42.2% (active) |
| C[C@H](NC(=O)C[C@H]1C=C[C@@H](NC(=O)C2CCOCC2)[C@@H](CO)O1)c1ccccc1 | 1.15% |
| CC(C)Sc1ncnc2c1cnn2-c1ccccc1 | 19% |
| CN(C)C(=O)C[C@H]1CC[C@@H](NC(=O)Nc2cccc(F)c2)[C@H](CO)O1 | -0.909% |
| O=C(CSc1nc2ccccc2o1)N/N=C/c1ccccc1C(=O)O | 28.5% |
| CCCNC(=O)N(C)C[C@H]1Oc2cc(-c3ccncc3)ccc2S(=O)(=O)N([C@H](C)CO)C[C@@H]1C | 6.74% |
| Fc1cccc(Cc2c(-c3ccc(Cl)cc3)nc3ccc(Cl)cn23)c1 | 7.58% |
| O=C(C[C@@H]1CC[C@H]2[C@@H](COC[C@@H](O)CN2S(=O)(=O)c2cccc(Cl)c2)O1)N1CCCCC1 | -2.86% |
| CC(=O)N(C)C[C@@H]1Oc2ncc(-c3ccccc3F)cc2C(=O)N([C@H](C)CO)C[C@@H]1C | -1.47% |
| C[C@@H]1CN([C@@H](C)CO)C(=O)Cc2cc(NC(=O)Nc3ccc(F)cc3)ccc2O[C@@H]1CN(C)C(=O)NC1CCCCC1 | 1.74% |
| Cc1nc(-c2ccccc2)sc1-c1nc(-c2ccccc2)ncc1S(=O)(=O)c1ccccc1 | -0.228% |
| O=C(NCCNc1ccc([N+](=O)[O-])cc1Cl)c1ccccc1F | 7.96% |
| Cc1ccc(C(=O)NC(=S)Nc2ccc(N3CCOCC3)cc2)cc1 | 5.69% |
| C[C@@H]1CN([C@H](C)CO)C(=O)c2cc(Br)cnc2O[C@@H]1CN(C)C(=O)C1CC1 | -3.93% |
| Cc1cccc2nc(CNc3ccc(F)cc3)cn12 | 56.3% (active) |
| O=C(C1CCC1)N1C[C@H]2[C@@H](c3ccccc31)[C@H](CO)N2C(=O)Nc1cccc(F)c1 | -1.72% |
| COc1ccc(S(=O)(=O)Nc2ccc3c(c2)C(=O)N([C@@H](C)CO)C[C@H](C)[C@@H](CN(C)C(=O)c2ccccc2)OCCCC[C@H](C)O3)cc1 | -1.88% |
| O=C(CN1CCCCCC1)Nc1ccc(Br)cc1Br | 56.9% (active) |
| O=C([C@@H]1[C@@H](CO)[C@@H]2Cn3c(ccc(C4=CCCC4)c3=O)[C@H]1N2C(=O)c1ccncc1)N1CCCCC1 | -2.02% |
| CO[C@H]1CN(C)C(=O)c2ccc(NS(=O)(=O)c3cn(C)cn3)cc2OC[C@@H](C)N(CC2CC2)C[C@H]1C | -8.79% |
| COc1ccc(C(=O)Nc2cc(C)c(NC(=O)c3ccccc3OC)cn2)cc1 | 34.2% |
| C[C@H]1CCCCO[C@H](CN(C)C(=O)NC2CCCCC2)[C@@H](C)CN([C@@H](C)CO)C(=O)c2cc(NC(=O)Nc3ccc4c(c3)OCO4)ccc2O1 | 44.8% (active) |
| C[C@H](CO)N1C[C@H](C)[C@@H](CN(C)Cc2ccc(C(=O)O)cc2)Oc2ccc(NS(=O)(=O)c3cn(C)cn3)cc2CC1=O | -1.15% |
| COc1ccc(Nc2cc(Sc3ccc(OC)cc3)ncn2)cc1 | 13.3% |
| CN(C)c1cc[n+](Cc2ccccc2)cc1 | 12.9% |
| CN(Cc1ccccc1)C(=O)CSc1nc2ccccc2[nH]1 | 36% |

| Compound | reporter increase |
| --- | --- |
| C[C@@H](O)C#Cc1ccc([C@H]2[C@H](CO)N3CCCCN(C(=O)c4ccc5c(c4)OCO5)C[C@@H]23)cc1 | -3.75% |
| O=C(C[C@@H]1C=C[C@H](NC(=O)C2CCOCC2)[C@H](CO)O1)NCc1ccncc1 | 5.38% |
| CN(C)C(=O)c1cccc(-c2ccc3c(c2)[C@H]2[C@H](CCN2C(=O)Cc2ccccc2)[C@H](CO)N3)c1 | 11% |
| C[C@H](CO)N1C[C@H](C)[C@H](CN(C)Cc2ccccn2)Oc2ncc(C#CCc3ccccc3)cc2C1=O | -3.58% |
| O=C(CN1CCN(c2ccc(O)cc2)CC1)Nc1ccc(-c2ccccc2)cc1 | -6.35% |
| COc1ccc(S(=O)(=O)N(C)C[C@H]2Oc3ccc(NC(=O)Nc4ccccc4)cc3CC(=O)N([C@H](C)CO)C[C@@H]2C)cc1 | -4.23% |
| C/C=C/c1ccc([C@H]2[C@@H](CO)N(C(C)=O)[C@H]2CNC(=O)c2ccncc2)cc1 | 2.82% |
| O=C(C[C@@H]1CC[C@H]2[C@@H](COC[C@@H](O)CN2S(=O)(=O)c2cccc(F)c2)O1)NCCCN1CCOCC1 | 2.86% |
| Cc1ccccc1C(=O)Nc1ccccc1NC(=O)c1ccccc1C | -2.73% |
| Cc1ccc(N2CCN(/N=C/c3cccs3)CC2)cc1 | 13.6% |
| O=C(N[C@H]1CC[C@@H](CCNC(=O)C2CCC2)O[C@@H]1CO)c1ccncc1 | -1.2% |
| C[C@H](O)C#Cc1cnc2c(c1)C(=O)N([C@H](C)CO)C[C@H](C)[C@H](CN(C)C(=O)c1ccc(F)cc1)O2 | 0.158% |
| C[C@H]1CCCCO[C@@H](CN(C)Cc2ccncc2)[C@@H](C)CN([C@@H](C)CO)C(=O)c2cc(NC(=O)Nc3ccc(F)cc3)ccc2O1 | -1.97% |
| CCC(=O)Nc1ccc2c(c1)C(=O)N(C)C[C@@H](OC)[C@@H](C)CN(Cc1ccccc1OC)[C@H](C)CO2 | -3.34% |
| COc1ccccc1NC(=O)N(C)C[C@@H]1Oc2ncc(Br)cc2C(=O)N([C@@H](C)CO)C[C@@H]1C | -5.49% |
| CNC[C@H]1OCCCC[C@H](C)Oc2ccc(NS(C)(=O)=O)cc2C(=O)N([C@@H](C)CO)C[C@H]1C | 3.58% |
| Cc1csc(NC(=O)c2ccc(C)s2)n1 | 50.8% (active) |
| CC(C)NC(=O)N(C)C[C@@H]1Oc2cc(C#C[C@H](C)O)ccc2S(=O)(=O)N([C@@H](C)CO)C[C@H]1C | 0.093% |
| C[C@@H]1CN([C@@H](C)CO)S(=O)(=O)c2ccc(-c3cccnc3)cc2O[C@H]1CN(C)CC1CCOCC1 | 2.46% |
| C[C@H](CO)N1C[C@H](C)[C@@H](CN(C)C(=O)Nc2ccc3c(c2)OCO3)OCCCC[C@H](C)Oc2ccc(NC(=O)Nc3ccc4c(c3)OCO4)cc2C1=O | 45% (active) |
| COc1ccc(NC(=O)Nc2cccc3c2O[C@H](CN(C)Cc2ccc(Cl)c(Cl)c2)[C@H](C)CN([C@@H](C)CO)C3=O)cc1 | 4.75% |
| COc1ccc(-c2cc3ncccc3cn2)cc1 | 10.9% |
| O=C(NC(=S)NC1CCCCC1)c1ccc(Cl)cc1 | 92.1% (active) |
| CCS(=O)(=O)n1nc(-c2ccccc2)nc1SCc1ccccc1 | 45.9% (active) |
| CCN1[C@@H]2Cn3c(ccc(C4=CCCCC4)c3=O)[C@H]1[C@@H](C(=O)N1CCCCC1)[C@@H]2CO | -1.1% |
| CO[C@@H]1CN(C)C(=O)c2cc(NC(=O)c3ccc4c(c3)OCO4)ccc2OC[C@H](C)N(CCC(F)(F)F)C[C@H]1C | 1.54% |
| O=C(OCC(=O)c1c[nH]c2ccccc12)c1cccc(O)c1 | 96.8% (active) |

| Compound | reporter increase |
| --- | --- |
| CSc1ccccc1NC(=O)c1cnc2sc(C)cn2c1=O | 68.8% (active) |
| O=C(NC1CCCCC1)[C@@H]1[C@@H](CO)[C@@H]2Cn3c(cccc3=O)[C@@H]2N1C(=O)CC1CC1 | 0.341% |
| C[C@@H]1CN([C@@H](C)CO)C(=O)c2cc(NC(=O)Nc3ccc4c(c3)OCO4)ccc2O[C@@H](C)CCCCO[C@H]1CN(C)C(=O)Nc1ccc(C(F)(F)F)cc1 | 0.715% |
| O=S(=O)(c1ccc(Cl)cc1)c1nc(-c2ccco2)oc1N1CCCCC1 | -5.66% |
| CN1c2ccc(C3=CCCCC3)cc2[C@H]2[C@H](CCN2S(=O)(=O)c2ccccc2)[C@@H]1CO | 3.61% |
| CC(C)c1cccc(-c2csc(C(O)c3ccccc3)n2)c1 (centres undefined) | 38.6% |
| O=C(C1CCC1)N1C[C@@H]2[C@H](c3ccccc31)[C@H](CO)N2C(=O)c1ccccc1 | -1.2% |
| COc1ccccc1NC(=O)N[C@H]1CC[C@H](CCNS(=O)(=O)c2ccc(Cl)cc2)O[C@H]1CO | 16.7% |
| O=C(C[C@@H]1CC[C@H]2[C@@H](COC[C@@H](O)CN2CC2CC2)O1)NCc1ccc(Cl)cc1 | -7.82% |
| CCCNC(=O)[C@@H]1[C@@H](CO)[C@@H]2Cn3c(cccc3=O)[C@H]1N2C(=O)C1CCC1 | 3.3% |
| Cc1ccc(-c2nc3ccc(Cl)cn3c2Cc2ccccc2)cc1 | 44.1% (active) |
| CN(C)C(=O)CCc1ccc2c3c([nH]c2c1)[C@]1(C)[C@@H](C(=O)N2CCCCC2)C[C@H](CC(=O)NCCC2=CCCCC2)C(=O)N1CC3 | 8% |
| Fc1ccccc1COc1cccc2cccnc12 | 45.7% (active) |
| Cc1ccc(Nc2nc(C)cc(C)c2C(N)=O)cc1 | -0.241% |
| CCc1ccc(NC(=O)N2CCc3ccccc3C2)cc1 | 60.4% (active) |
| CC(C)NC(=O)N(C)C[C@H]1OCCCC[C@@H](C)Oc2ccc(NS(C)(=O)=O)cc2C(=O)N([C@H](C)CO)C[C@H]1C | -1.04% |
| Cc1ccc2nc(N3C(=O)C(O)=C(C(=O)c4ccco4)C3c3cccc(O)c3)sc2c1 (centres undefined) | 43.5% (active) |
| COCCNC(=O)COc1ccccc1C | 0.533% |
| Cc1nn(-c2ccccc2)c(CC(C)(C)C(=O)O)c1C(=O)O | -1.54% |
| CC(C)NC(=O)N[C@@H]1CC[C@H](CC(=O)NCCN2CCCC2)O[C@@H]1CO | -2.08% |
| C[C@@H]1CN([C@H](C)CO)C(=O)c2cc(NC(=O)c3ccncc3)ccc2O[C@H]1CN(C)C(=O)Nc1ccc(C(F)(F)F)cc1 | 8.53% |
| C[C@H]1CN([C@@H](C)CO)C(=O)c2cc(C3=CCCC3)cnc2O[C@H]1CN(C)C(=O)Nc1ccc(F)cc1 | -1.8% |
| COc1ccc(S(=O)(=O)N2CC[C@@H]3[C@@H](CO)Nc4ccc(C#Cc5cccnc5)cc4[C@@H]32)cc1 | 7.74% |
| CCN(CC(=O)NCCc1ccccc1)S(=O)(=O)c1ccc(C)cc1 | -2.78% |
| O=C(NCc1ccccc1)c1onc(CSc2nc3ccccc3[nH]2)c1C(=O)NCc1ccccc1 | -3.03% |
